In the supplement of paper PMC12632987:
In all, about 2,300 sequences were measured (“median log2 fold change of GCK-ALFA target abundance (FLAG IP / Myc IP barcode read proportion)”: median about 0.095, lowest 2% from about -0.47 on). For the sample, the lowest values were picked, then their nearest neighbours and some sequences at random.

B1: LC3A_28_830 (protein)
chain: SKIEERIAKFKAEAEAAKASQEPATLTITVTSEDTVEEAKKIAEAMKEEAEKLKDVPDIGIVIDTDGKIDPEVLKILTDTADEIEEKYPNVTVIIALPEE
B2: LC3A_23_622 (protein)
chain: MYKVTVEADTIATPEEAEKYIKLVKEKVEEIKEKYKDKIEEVKLEIEREELPDGTVYLHITVTIIVKDDEELAQKLKNELVDFFDKNIPNGVISYEIEKL
B3: LC3A_free_46_2410 (protein)
chain: YVAEIDVDALAETKEKAEEFAKKIEEAAKEIAKEYGIEVEIEVKISKDEDGTYFVEIEITLEAETKETLEKAVNELIDKIEEIAEELGVSIIISYEISEA
B4: LC3A_28_1055 (protein)
chain: SAVEEQIKKALEEAKELAAKGEEALIEIEIEEDDTEEDVEKKLKTIEEIAEINKDLPSTSIIVNVNNKNKEEVTKKFADLGDELEKKYPNVTVIIALSEE
B5: LC3A_28_1327 (protein)
chain: SELEEQLEKQRKEALELAEKGEDVLIEVTITPETTLEEAEELMEKLRELVKEVAPKVKVSIVVDVEGGVSQEVIDAIAEKADEIEKEYPNATVIIALDED
B6: LC3A_free_39_2199 (protein)
chain: SEEEEEEAEEEILELAEEEGEEALEAAEELLEELEGNLELVEAVLEQVKRAKEEGADVLELLKRLLELVRKLQEEGKSEEEIIEAIEEEADVIINLIPID
B7: LC3A_28_1010 (protein)
chain: MSVVEETKKEAEKALEEAKKGNDAYLEIKITKDTTLEEVKEIGKIIEETAKKISEIENVKLYIVVDDDSNEEKHNIILDKLDEIEKKYPNVSSIVAYTDE
B8: LC3A_3_1354 (protein)
chain: SEELIEEQIERLREAGFSEEVLEAARAAFEGLAAQGHEEGIELLTEALLKHKDAPEEKKLRVLNNLLAEVQANPNLTQEEVEELVKLADLDLAIEELDEE
B9: LC3A_132_313 (protein)
chain: SEKKYEEIKKKLEELLKEAEKNINDKEKVEELLKEIRKLLEEAEKELSPEQVKELYDFVADRLYKLSLKADEAGKEDVSLLLDAAAIEAASKALKAEKKI
B10: LC3A_28_1162 (protein)
chain: SAIEESIKAAFEELEKAIKEGKNGVITLKVPGDATEEDIERLIKALEEIAKKAEEHGINGILIDVDGGVKQEHIDRLAKAAEEIEKKYPKVTIIIALSDE
B11: LC3A_free_46_2347 (protein)
chain: YKAEIDIDLLAEDEETLKKAVEEIVEAAKKIAKKYNLKVNIEVEIEKLEDGSYYARIKITLEGETKEDVEAAVNELIDEIDKIAKKYNVAAIISYEIIKT
B12: LC3A_free_46_2352 (protein)
chain: VEAKIEIDLLADDKEKLEKAVEEIIKKIKEIAKKYGLEVEINYEISKLEDGSYYAKIEITLKGEDLEDVKKAVNELINEIEEIAEKYGVSAVISYEIEDV
B13: LC3A_free_0_2121 (protein)
chain: KKTVVELVVILDEKTSEEKAKEAYEELKEKAEELAEENGWEVEVKLDKVDGRHIITVTLTSDEPDIDKGLELERKLSEIAEEIAKKLGLDATIYSSVYLE
B14: LC3A_free_8_2531 (protein)
chain: NVQEMVDLALKELDKLEKIAVEKAKELGLSRTDILELELVIGSAKIDIIEASDKSVEEIYKLFKEELKEILEEAKKYGEELYKEVEKKAKEALKKMEEAK
B15: LC3A_28_1140 (protein)
chain: SALVEAAKAQIEADAEADKDEPEVLLRVTITSEMTVEQAREIMDHVEEVVEKLKDKEKIYIVVDATEPISQEVLDEIVERLEEIEKKYPNVSSIIALPED
B16: LC3A_28_1037 (protein)
chain: DELRRRAEEAVKEAEEQAKKGEEAVVTIKVGKLPTEEAKRIVREALERLIKISKKYGNVKISVVIDVDGDQELVDAIIDVAEEAEKKNPNLTVIIALSEE
B17: LC3A_23_605 (protein)
chain: MYKVEVIVDFIDKPEEAEKKVEELLKKVEELLKKHKDIVKDYEIKVTREALPDGTTYVEVEITIIIDGTKEEAEEIRNELESIASETLPNGVISSEVEEL
B18: LC3A_59_2035 (protein)
chain: SAEAEAAAARVRERGPSVDVVAEVFREVLEKNGLDPELARDLVAALVAVLVEAGLITAEEGAAIRAEADAAIDRLTDVDELVSELRVIILDALLKKNELE
B19: LC3A_141_361 (protein)
chain: ATKKETFTLTAKTEEEAIEVAEKIKEKIREFMEKTGAKEVKVTVTITAYNKKTGEVKTETIVETVTPENLDLFEEGLLIELLSYFEKGADEVKVTVTIES

biological target: MAP1LC3A, Q9H492; assay: median log2 fold change of GCK-ALFA target abundance (FLAG IP / Myc IP barcode read proportion) (log2 ratio); each designed protein is fused to an ALFA-tag nanobody in HEK293 cells to bring the named protein to FLAG-tagged glucokinase (GCK); Myc marks an untargeted standard; higher = target protein stabilised (more abundant); details: target protein: 3xFLAG-MCP-GCK-ALFA reporter; HEK293 landing pad (RPLP)
Experimental: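 LABEL-seq trans screen in HEK293 landing-pad cells. Each de novo designed 100-aa effector handle, binding the indicated effector (E3 ligase, DUB or autophagy protein), is fused to a constant NbALFA target handle and induced with 2 ug/mL doxycycline. A FLAG-MCP-GCK-ALFA target and a Myc-MCP standard reporter were transfected, and after 48 h circRNA barcodes were recovered by anti-FLAG and anti-Myc IP and sequenced. The value is the median across barcodes (at least 3 per design) of log2(FLAG/Myc read-proportion ratio), with the two transfection replicates pooled. Negative values mean degradation and positive values mean stabilisation of the target.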

Point of comparison: B11, “median log2 fold change” value -0.556. Against it:
- B1 — higher, 0.132
- B2 — within 0.2 log units, -0.561
- B3 — higher, 0.0318
- B4 — higher, 0.0494
- B5 — within 0.2 log units, -0.563
- B6 — higher, 0.103
- B7 — within 0.2 log units, -0.515
- B8 — higher, 0.184
- B9 — higher, -0.171
- B10 — higher, -0.0306
- B12 — higher, 0.204
- B13 — higher, 0.00278
- B14 — higher, -0.0124
- B15 — higher, -0.0164
- B16 — within 0.2 log units, -0.36
- B17 — lower, -0.868
- B18 — higher, 0.256
- B19 — higher, -0.0634
